Laboratory results taken from PubChem BioAssay AID1159580 (chemical genetic matrix, 2015).
Values joined by “and” are separate entries in the source; they are usually repeats but may differ in a detail not shown here. Identical values can stand only once. Hit rate of the full screen: of about 5,500 compounds, about 2,000 (36%) were called active. Another 18% or so got no clear call; they are omitted. Cut-off read from the data, not from the text of the source: active = normalized growth mostly below about 0.91 (no sharp cut-off); inconclusive = no clear call, values can overlap the other calls; inactive = mostly above about 0.92. The list shows a part of the results.

Assay: chemical genetic growth profiling, strain panel (AID 1159580);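 note: tested at 20 µM; growth read once vehicle control cultures reached saturation at 30 °C; 1 = growth at the plate median or of vehicle wells; lower values mean less growth of the strain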
Settings: S. cerevisiae deletion strains, growth OD

Measured: normalized growth

COC(=O)C[C@H]1C(C)(C)[C@@H](OC(C)=O)[C@@H]2CC3=C4CC(=O)O[C@@H](c5ccoc5)[C@]4(C)CCC3[C@@]1(C)C2=O (stereo partly specified)
inactive: locus YAL021C, strain ccr4, stronger effect = lower value 1.04 | locus YAL026C, strain drs2, stronger effect = lower value 0.998 | locus YAL030W, strain snc1, stronger effect = lower value 0.996 | locus YBL061C, strain skt5, stronger effect = lower value 0.991 | locus YBR009C, strain hhf1, stronger effect = lower value 1 | locus YBR021W, strain FUR4, stronger effect = lower value 1.01 | locus YBR023C, strain chs3, stronger effect = lower value 1 | locus YBR171W, strain sec66, stronger effect = lower value 0.996 | locus YBR229C, strain ROT2, stronger effect = lower value 0.997 | locus YBR231C, strain swc5, stronger effect = lower value 0.971 | locus YBR279W, strain paf1, stronger effect = lower value 0.999 | locus YCL011C, strain gbp2, stronger effect = lower value 1.01 | locus YCL016C, strain dcc1, stronger effect = lower value 1.01 | locus YCL029C, strain bik1, stronger effect = lower value 0.998 | locus YCL061C, strain MRC1, stronger effect = lower value 0.999 | locus YCL069W, strain vba3, stronger effect = lower value 0.984 | locus YCR088W, strain abp1, stronger effect = lower value 0.995 | locus YDL005C, strain med2, stronger effect = lower value 0.991 | locus YDL035C, strain GPR1, stronger effect = lower value 0.986 | locus YDL040C, strain nat1, stronger effect = lower value 0.995 | locus YDL074C, strain BRE1, stronger effect = lower value 0.996 | locus YDL101C, strain DUN1, stronger effect = lower value 1.02 | locus YDL185W, strain tfp1, stronger effect = lower value 1.01 | locus YDL192W, strain arf1, stronger effect = lower value 0.998 | locus YDR001C, strain nth1, stronger effect = lower value 0.997 | locus YDR069C, strain doa4, stronger effect = lower value 0.982 | locus YDR101C, strain arx1, stronger effect = lower value 0.976 | locus YDR137W, strain rgp1, stronger effect = lower value 0.997 | locus YDR159W, strain sac3, stronger effect = lower value 0.962 | locus YDR162C, strain NBP2, stronger effect = lower value 0.983 | locus YDR195W, strain ref2 0.938 | locus YDR297W, strain sur2, stronger effect = lower value 0.983 | locus YDR318W, strain mcm21, stronger effect = lower value 0.998 | locus YDR334W, strain swr1, stronger effect = lower value 0.99 | locus YDR335W, strain msn5, stronger effect = lower value 1 | locus YDR388W, stronger effect = lower value 1.01 | locus YDR392W, strain spt3, stronger effect = lower value 0.963 | locus YDR502C, strain sam2, stronger effect = lower value 1 | locus YEL003W, strain gim4, stronger effect = lower value 0.978 | locus YEL037C, strain rad23, stronger effect = lower value 0.989 | locus YEL061C, strain CIN8 (second series), stronger effect = lower value 0.99 | locus YER015W, strain faa2, stronger effect = lower value 1 | locus YER016W, strain bim1, stronger effect = lower value 0.995 | locus YER110C, stronger effect = lower value 1 | locus YER111C, strain swi4, stronger effect = lower value 1 | locus YER155C, strain BEM2 (second series), stronger effect = lower value 1.01 | locus YER155C, strain BEM2, stronger effect = lower value 0.997 | locus YER167W, strain BCK2, stronger effect = lower value 0.998 | locus YFR010W, strain ubp6, stronger effect = lower value 0.976 | locus YGL078C, strain dbp3, stronger effect = lower value 1.01 | locus YGL086W, strain mad1, stronger effect = lower value 1.01 | locus YGL167C, strain pmr1, stronger effect = lower value 1.01 | locus YGL173C, strain kem1, stronger effect = lower value 0.989 | locus YGL227W, strain vid30, stronger effect = lower value 0.993 | locus YGL240W, strain doc1, stronger effect = lower value 1 | locus YGL248W, strain PDE1, stronger effect = lower value 1 | locus YGL253W, strain hxk2, stronger effect = lower value 0.913 | locus YGR078C, strain PAC10, stronger effect = lower value 1.01 | locus YGR135W, strain pre9, stronger effect = lower value 1.02 | locus YGR252W, strain gcn5, stronger effect = lower value 1.01 | locus YHR013C, strain ard1, stronger effect = lower value 1.01 | locus YHR027C, strain rpn1, stronger effect = lower value 1 | locus YHR030C, strain SLT2, stronger effect = lower value 1 and 0.993 | locus YHR079C, strain IRE1 (second series), stronger effect = lower value 0.996 | locus YHR079C, strain IRE1, stronger effect = lower value 0.992 | locus YHR094C, strain hxt1, stronger effect = lower value 1 | locus YHR129C, strain ARP1, stronger effect = lower value 1.01 | locus YHR142W, strain chs7, stronger effect = lower value 0.988 | locus YHR200W, strain rpn10, stronger effect = lower value 1.01 | locus YIL066C, strain RNR3, stronger effect = lower value 1.01 | locus YIL073C, strain SPO22, stronger effect = lower value 1.02 | locus YIL125W, strain kgd1, stronger effect = lower value 0.993 | locus YIR030C, strain dcg1, stronger effect = lower value 1 | locus YJL092W, strain hpr5, stronger effect = lower value 0.996 | locus YJL095W, strain BCK1 (second series), stronger effect = lower value 1.01 | locus YJL095W, strain BCK1, stronger effect = lower value 1.04 and 0.984 | locus YJL115W, strain asf1, stronger effect = lower value 0.997 | locus YJL129C, strain trk1, stronger effect = lower value 0.952 | locus YJL134W, strain LCB3, stronger effect = lower value 0.998 | locus YJL154C, strain vps35, stronger effect = lower value 0.998 | locus YJL164C, strain tpk1, stronger effect = lower value 1.03 | locus YJL166W, strain qcr8, stronger effect = lower value 1 | locus YJL168C, strain set2, stronger effect = lower value 0.995 | locus YJL187C, strain SWE1 (second series), stronger effect = lower value 1.03 | locus YJL187C, strain SWE1, stronger effect = lower value 1.01 | locus YJR043C, strain POL32, stronger effect = lower value 0.987
